Data as given in the supplement of paper PMC11732987, “Enantioselective OTUD7B fragment discovery through chemoproteomics screening and high-throughput optimisation” (Communications Chemistry, 2025).

Tests used:
Assay in all cases: log2 ratio of Biotin-Ahx-Ub-VS probe labelling (fragment/DMSO); higher = less target engagement (more negative = stronger competition), active = hit call of the paper (q ≤ 0.05, log2 ratio ≤ -1)
Details in all cases: compound concentration: 200 uM; treatment time: 3 h
OTUD6B = target: T1, OTUD6B (UniProt Q8N6M0)
T1 sequence (whole entry): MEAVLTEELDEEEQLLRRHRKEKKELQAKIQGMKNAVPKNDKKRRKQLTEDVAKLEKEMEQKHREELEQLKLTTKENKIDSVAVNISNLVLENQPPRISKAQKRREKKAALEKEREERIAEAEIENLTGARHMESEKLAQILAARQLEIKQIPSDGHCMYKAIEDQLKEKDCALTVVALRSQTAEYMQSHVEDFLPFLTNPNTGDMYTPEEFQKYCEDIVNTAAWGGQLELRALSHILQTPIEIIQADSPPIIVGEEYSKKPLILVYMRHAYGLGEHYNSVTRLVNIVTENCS
Outline: (§1)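 Triplicate samples of HEK293T lysate, 495 µg each, received fragment at 200 µM or vehicle for 3 h, followed by Biotin-Ahx-Ub-VS (0.5 µM final) for 1 h. After NeutrAvidin enrichment of labelled DUBs and LysC/trypsin digestion, peptides were run by diaPASEF LC-MS/MS. The values are average log2 fragment/vehicle ratios from global-median-normalised Spectronaut label-free quantities, tested by unpaired t-test on proteins having ≥2 unique peptides.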

OTUD7B = target: T2, OTUD7B (UniProt Q6GQQ9)
T2 sequence (whole entry): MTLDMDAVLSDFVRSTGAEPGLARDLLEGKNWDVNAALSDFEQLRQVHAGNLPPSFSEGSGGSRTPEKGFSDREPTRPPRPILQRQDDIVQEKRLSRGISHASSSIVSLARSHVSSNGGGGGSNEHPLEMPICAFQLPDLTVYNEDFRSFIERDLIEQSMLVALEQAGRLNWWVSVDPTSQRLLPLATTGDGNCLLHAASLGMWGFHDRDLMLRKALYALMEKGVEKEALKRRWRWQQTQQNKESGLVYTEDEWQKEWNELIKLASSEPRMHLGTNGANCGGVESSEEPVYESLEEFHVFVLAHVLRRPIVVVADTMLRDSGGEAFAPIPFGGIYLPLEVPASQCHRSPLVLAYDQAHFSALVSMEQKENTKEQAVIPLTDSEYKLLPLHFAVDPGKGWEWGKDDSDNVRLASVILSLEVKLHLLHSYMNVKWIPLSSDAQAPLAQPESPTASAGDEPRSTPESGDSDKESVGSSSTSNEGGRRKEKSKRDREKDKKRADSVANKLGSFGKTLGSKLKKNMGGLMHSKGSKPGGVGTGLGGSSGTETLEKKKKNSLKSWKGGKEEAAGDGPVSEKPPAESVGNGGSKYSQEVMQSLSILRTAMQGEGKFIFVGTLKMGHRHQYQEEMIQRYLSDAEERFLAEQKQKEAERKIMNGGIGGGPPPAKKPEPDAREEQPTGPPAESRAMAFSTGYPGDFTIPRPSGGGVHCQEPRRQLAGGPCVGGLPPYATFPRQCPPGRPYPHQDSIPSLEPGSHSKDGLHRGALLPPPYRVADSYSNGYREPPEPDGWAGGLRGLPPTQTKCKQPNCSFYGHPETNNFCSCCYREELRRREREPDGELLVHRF
Outline: as §1

PRPF8 = PRPF8 (UniProt Q6P2Q9)
Outline: as §1

PSMD7 = target: T3, PSMD7 (UniProt P51665)
T3 sequence (whole entry): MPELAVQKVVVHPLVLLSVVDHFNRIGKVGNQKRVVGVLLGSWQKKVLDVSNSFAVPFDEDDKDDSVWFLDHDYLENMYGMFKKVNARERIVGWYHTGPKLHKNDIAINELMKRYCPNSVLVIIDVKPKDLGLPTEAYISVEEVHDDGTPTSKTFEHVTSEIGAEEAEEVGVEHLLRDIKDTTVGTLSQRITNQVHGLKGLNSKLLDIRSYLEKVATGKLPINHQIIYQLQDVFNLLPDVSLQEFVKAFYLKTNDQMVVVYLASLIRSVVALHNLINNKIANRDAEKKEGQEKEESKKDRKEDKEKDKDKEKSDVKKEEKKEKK
Outline: as §1

UCHL1 = UCHL1 (UniProt P09936)
Outline: as §1

UCHL3 = target: T4, UCHL3 (UniProt P15374)
T4 sequence (whole entry): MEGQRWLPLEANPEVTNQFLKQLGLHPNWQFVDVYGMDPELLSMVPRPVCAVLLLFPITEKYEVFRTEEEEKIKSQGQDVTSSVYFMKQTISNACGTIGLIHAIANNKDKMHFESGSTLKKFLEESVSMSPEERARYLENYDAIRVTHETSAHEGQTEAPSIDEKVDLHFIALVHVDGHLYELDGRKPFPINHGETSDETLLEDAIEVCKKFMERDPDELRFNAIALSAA
Outline: as §1

UCHL5 = target: T5, UCHL5 (UniProt Q9Y5K5)
T5 sequence (whole entry): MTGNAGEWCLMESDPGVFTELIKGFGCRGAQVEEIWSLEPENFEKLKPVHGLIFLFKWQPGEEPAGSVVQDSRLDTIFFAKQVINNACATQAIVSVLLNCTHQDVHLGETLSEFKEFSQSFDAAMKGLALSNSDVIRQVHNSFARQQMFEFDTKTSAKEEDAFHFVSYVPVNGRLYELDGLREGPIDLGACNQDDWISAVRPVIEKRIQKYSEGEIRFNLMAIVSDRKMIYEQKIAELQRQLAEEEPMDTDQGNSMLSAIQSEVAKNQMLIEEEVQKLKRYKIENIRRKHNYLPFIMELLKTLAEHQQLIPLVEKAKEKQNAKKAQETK
Outline: as §1

USP10 = USP10 (UniProt Q14694)
Outline: as §1

USP15 = target: T6, USP15 (UniProt Q9Y4E8)
T6 sequence (whole entry): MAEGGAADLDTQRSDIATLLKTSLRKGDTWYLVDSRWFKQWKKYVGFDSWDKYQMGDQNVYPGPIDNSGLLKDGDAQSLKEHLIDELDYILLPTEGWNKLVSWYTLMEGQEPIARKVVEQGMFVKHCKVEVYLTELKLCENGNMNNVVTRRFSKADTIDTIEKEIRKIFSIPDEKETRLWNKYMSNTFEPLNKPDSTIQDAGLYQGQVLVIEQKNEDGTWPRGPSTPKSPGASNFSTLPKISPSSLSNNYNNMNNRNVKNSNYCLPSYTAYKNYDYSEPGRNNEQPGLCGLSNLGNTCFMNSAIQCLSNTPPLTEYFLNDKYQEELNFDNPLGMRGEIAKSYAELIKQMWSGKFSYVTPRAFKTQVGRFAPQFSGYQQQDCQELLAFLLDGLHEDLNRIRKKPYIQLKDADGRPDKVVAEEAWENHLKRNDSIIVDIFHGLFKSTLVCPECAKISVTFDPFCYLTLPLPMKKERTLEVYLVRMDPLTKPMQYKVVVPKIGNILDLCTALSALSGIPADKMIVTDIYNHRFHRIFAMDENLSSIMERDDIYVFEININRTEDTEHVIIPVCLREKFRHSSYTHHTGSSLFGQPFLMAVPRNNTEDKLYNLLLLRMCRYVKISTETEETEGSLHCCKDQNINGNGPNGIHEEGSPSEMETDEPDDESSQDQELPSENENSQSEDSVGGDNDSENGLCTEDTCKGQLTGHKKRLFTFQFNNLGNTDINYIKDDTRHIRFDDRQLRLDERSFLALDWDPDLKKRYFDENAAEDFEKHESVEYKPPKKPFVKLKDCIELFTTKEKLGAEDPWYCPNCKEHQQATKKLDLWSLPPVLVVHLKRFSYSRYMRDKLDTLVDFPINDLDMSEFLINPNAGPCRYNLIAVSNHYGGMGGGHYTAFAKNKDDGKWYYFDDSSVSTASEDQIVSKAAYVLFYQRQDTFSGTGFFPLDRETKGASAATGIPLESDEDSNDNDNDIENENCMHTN
Outline: as §1

USP16 = USP16 (UniProt Q9Y5T5)
Outline: as §1

Measured: log2 ratio of Biotin-Ahx-Ub-VS probe labelling

Sequence of UCHL1 (P09936 whole entry, looked up): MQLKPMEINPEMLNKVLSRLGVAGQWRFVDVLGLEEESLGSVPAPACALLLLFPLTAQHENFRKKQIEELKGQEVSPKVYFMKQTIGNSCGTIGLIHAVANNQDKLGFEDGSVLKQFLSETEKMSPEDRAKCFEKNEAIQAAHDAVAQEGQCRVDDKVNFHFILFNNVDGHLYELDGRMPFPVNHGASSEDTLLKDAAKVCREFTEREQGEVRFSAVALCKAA
Sequence of USP16 (Q9Y5T5 whole entry, looked up): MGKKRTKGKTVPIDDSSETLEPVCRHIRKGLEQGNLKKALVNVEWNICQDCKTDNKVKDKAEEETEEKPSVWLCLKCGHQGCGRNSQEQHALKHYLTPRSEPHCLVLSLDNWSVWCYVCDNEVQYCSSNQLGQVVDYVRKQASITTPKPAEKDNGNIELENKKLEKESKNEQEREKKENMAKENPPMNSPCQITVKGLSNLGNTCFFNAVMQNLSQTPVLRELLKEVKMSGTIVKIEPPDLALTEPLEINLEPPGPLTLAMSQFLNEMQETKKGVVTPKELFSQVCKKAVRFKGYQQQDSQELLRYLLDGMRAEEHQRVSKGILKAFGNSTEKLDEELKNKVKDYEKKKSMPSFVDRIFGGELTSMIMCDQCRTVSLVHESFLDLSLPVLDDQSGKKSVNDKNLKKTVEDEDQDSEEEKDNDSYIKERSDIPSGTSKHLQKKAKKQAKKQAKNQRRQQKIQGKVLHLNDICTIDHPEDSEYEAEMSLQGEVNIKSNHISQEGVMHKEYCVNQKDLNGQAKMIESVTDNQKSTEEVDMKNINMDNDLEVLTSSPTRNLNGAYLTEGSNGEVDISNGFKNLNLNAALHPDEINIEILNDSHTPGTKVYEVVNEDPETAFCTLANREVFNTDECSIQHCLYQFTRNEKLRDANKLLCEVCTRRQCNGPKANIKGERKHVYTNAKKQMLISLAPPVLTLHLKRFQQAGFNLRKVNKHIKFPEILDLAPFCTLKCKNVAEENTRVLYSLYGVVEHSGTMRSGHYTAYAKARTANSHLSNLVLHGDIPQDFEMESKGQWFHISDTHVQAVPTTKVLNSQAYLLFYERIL
Sequence of USP10 (Q14694 whole entry): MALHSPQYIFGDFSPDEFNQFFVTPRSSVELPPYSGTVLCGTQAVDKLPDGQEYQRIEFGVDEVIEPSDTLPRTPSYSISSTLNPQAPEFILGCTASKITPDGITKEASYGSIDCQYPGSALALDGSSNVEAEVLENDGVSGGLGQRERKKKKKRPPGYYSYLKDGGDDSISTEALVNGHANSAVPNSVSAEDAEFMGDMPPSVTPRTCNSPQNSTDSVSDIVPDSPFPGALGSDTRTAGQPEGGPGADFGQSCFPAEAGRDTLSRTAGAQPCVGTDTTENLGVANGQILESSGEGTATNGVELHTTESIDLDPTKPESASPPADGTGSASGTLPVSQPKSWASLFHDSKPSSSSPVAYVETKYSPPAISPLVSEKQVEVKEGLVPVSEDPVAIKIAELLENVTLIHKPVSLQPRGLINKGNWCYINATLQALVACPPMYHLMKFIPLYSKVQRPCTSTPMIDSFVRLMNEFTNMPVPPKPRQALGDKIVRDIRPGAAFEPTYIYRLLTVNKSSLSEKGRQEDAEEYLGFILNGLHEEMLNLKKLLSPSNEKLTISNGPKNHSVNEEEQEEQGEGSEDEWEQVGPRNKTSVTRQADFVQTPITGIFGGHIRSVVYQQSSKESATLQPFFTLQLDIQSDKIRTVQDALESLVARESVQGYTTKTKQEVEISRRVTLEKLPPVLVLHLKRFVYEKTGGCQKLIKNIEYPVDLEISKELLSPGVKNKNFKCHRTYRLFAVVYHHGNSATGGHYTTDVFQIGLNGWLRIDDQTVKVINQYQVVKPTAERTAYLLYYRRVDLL

CNC(=O)C1CCN(C(=O)CCl)CC1
inactive: OTUD6B -0.163 | OTUD7B -0.121 | PRPF8 -0.218 | PSMD7 0.12 | UCHL1 -0.544 | UCHL3 0.53 | UCHL5 -0.0712 | USP10 -0.383 | USP15 -0.0196 | USP16 0.31
